This is part of a sample that, as a whole, favours compounds with a hit. Of some 83,000 tested, about 20% had one in any assay.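 48-hour exposure, single concentration, 96-well plates; percent growth endpoint where 0 means no net growth. Active: below 10.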 Activity calls are given as the source filed them.

The test system of this assay is NCI-H226 lung. Kind of assay: NCI-60 one-dose screen, 48 h (100 = growth as untreated, 0 = no growth, -100 = all killed). The settings on record: 10 µM unless noted.
On to `Cc1ccc(NC(=O)CN2CCN(c3ncnc4c3cnn4-c3ccccc3)CC2)cc1`, for which the growth is 76.5% (inactive).
As to `COc1cc(OC)cc(C(=O)Nc2cccc(-c3cn(-c4ccc(S(N)(=O)=O)cc4)nn3)c2)c1`, the growth was 57.5% (inactive).
Consider `CCN(CC)c1ccc(/C=N/Nc2nc(-c3ccc(Br)cc3)cs2)c(O)c1`, for which the growth is 31.7% (inactive).
In the case of `Cn1cc(-c2cc(N)n3nc(-c4c[nH]c5ccccc45)cc3n2)c2cc(Br)cnc21`, the growth is -33.1% (active).
With `C#C[C@]1(O)CC[C@H]2[C@@H]3CC=C4c5sc(-c6ccc(O)c(O)c6)nc5CC[C@]4(C)[C@H]3CC[C@@]21C`, the growth was -65.4% (active).
In the case of `Cc1ccc(NCC(=O)Cn2cc(COc3ccc(C=Nc4cnc5ccccc5c4)cc3)nn2)cc1`, the growth was 105% (inactive).
For `CN(C)CCOc1ccc(C(=O)C2[C@H](c3ccc(Cl)cc3)[C@@H](c3ccccc3)NC23C(=O)Nc2ccccc23)cc1` (some centres not stated), the growth was 72% (inactive).
With `CC(C)(C)OC(=O)/C=C/c1cccc2c1C(=O)NC(C)(c1cc3cc(Cl)ccc3oc1=O)N2` (configuration not stated), the growth was 50.6% (inactive).
As for `CCOC(=O)/C=C/c1cccc2c1C(=O)NC(C)(c1cc3cc(Cl)ccc3oc1=O)N2` (configuration not stated), the growth was 46.1% (inactive).
For `N=C1N=C(SCc2nc3ccccc3[nH]2)NC(=O)/C1=C/c1ccc(Cl)cc1` the value was 95.1% (inactive).
With `CC(C)CSc1nc(NCCc2c[nH]c3ccccc23)c(C#N)c(-c2ccccc2)n1`, the growth was 51.3% (inactive).
As for `COc1cc(-c2cc(-c3cccc(OCC(=O)O)c3)[nH]c(=O)c2C#N)cc(OC)c1OC`, the growth was 98.2% (inactive).
The value for `COc1ccc(C(SCCNCc2cc(N(C)C)ccn2)(c2ccccc2)c2ccccc2)cc1` was 15.1% (inactive); that for `Cc1cccc(-c2nc(Nc3ccc(C)c(S(N)(=O)=O)c3)c3ccccc3n2)c1` was 41.9% (inactive); that for `Cn1cc(-c2cc(N)n3nc(-c4cn(C)c5ccccc45)cc3n2)c2cc(Br)ccc21` was 2.38% (active).
The value for `CC12CC[C@@H]3[C@]4(C)COC(c5cn[nH]c5-c5cccc(Cl)c5)O[C@@H]4CC[C@@]3(C)[C@@H]1CC(C1=CCOC1=O)O2` (some centres not stated) was 42.9% (inactive).
With `Cc1ccc(C2CC(c3ccc(S(=O)(=O)NCCNc4nc(Nc5ccc(F)cc5)nc(N(C)C)n4)cc3)=Nc3c(N)nc(N)nc3N2)cc1` (configuration not stated), the growth is 62.7% (inactive).
In the case of `O=C(NN1C(=O)/C(=C/C=C/c2ccc([N+](=O)[O-])o2)SC1=S)c1ccc(Cl)cc1`, the growth is -97.1% (active).
With `COc1ccc(NC(=O)Cn2c3c(sc2=O)[C@H]2[C@@H](O)[C@@H](O)[C@H](O)[C@@H]2CS3)cc1`, the growth is 96.3% (inactive).
As to `CC1(C)CC[C@]2(C(=O)O)CC[C@]3(C)C(=CCC4[C@@]5(C)C[C@@H](O)[C@@H]6OC(c7ccco7)OC[C@@]6(C)C5CC[C@]43C)C2C1` (some centres not stated), the growth was 50.6% (inactive).
On to `C#CCOc1ccc(/C=N/Nc2nc(-c3ccc(Cl)cc3)cs2)cc1OC`, for which the growth was 56.3% (inactive).
As to `CCCCCCCCOc1cccc(S(=O)(=O)Nc2ccc(C)cc2C(=O)O)c1`, the growth was 98.4% (inactive).
Turning to `Nc1nnc(-c2c[nH]c3ccc(Br)cc23)c(-c2c[nH]c3ncc(Br)cc23)n1`, the growth is 39.3% (inactive).
In the case of `O=C(c1ccccc1)c1ccc2nc(-c3ccc(F)cc3)[nH]c2c1`, the growth was 25.4% (inactive).
For `Cn1cc(-c2cc(N)n3nc(-c4cn(C)c5ccc(Cl)cc45)cc3n2)c2ccccc21`, the growth is 105% (inactive).
For the molecule `O=C(CSc1nc2ccccc2c(=O)[nH]1)NCCN1CCCCC1`, the growth is 95.7% (inactive).
Regarding `CCCn1cc(-c2nc(Nc3ccc(C(=O)NCCCCNc4cccc5c4C(=O)N(C4CCC(=O)NC4=O)C5=O)cc3)nc3[nH]ccc23)cn1` (configuration not stated), the growth was 20.9% (inactive).
As to `CCOC(=O)C1=C(N)N(c2ccccc2)C2=C(C(=O)CC(C)(C)C2)C1c1ccccc1Cl` (configuration not stated), the growth was 76.3% (inactive).
The value for `Cc1ccc(-c2nc(C#N)c(S(=O)(=O)N3CCN(S(=O)(=O)c4ccc(Cl)cc4)CC3)o2)cc1` was 87.6% (inactive); that for `O=c1[nH]c2ccc(Cl)cc2cc1CSc1nccc(-c2ccc(Cl)cc2)n1` was 8.77% (active).
For `CC1(C)CC[C@]2(C(=O)O)CC[C@]3(C)C(=CCC4[C@@]5(C)C[C@@H](O)[C@@H]6OC(c7ccc(F)cc7)OC[C@@]6(C)C5CC[C@]43C)C2C1` (some centres not stated) the value was 34.4% (inactive); for `C=C1CC[C@@H]2[C@]3(C)COC(c4ccccc4)O[C@@H]3CC[C@@]2(C)[C@@H]1C/C=C1/C(=O)OCC1OC(C)=O` (some centres not stated), -79.8% (active).

The values above are taken from PubChem BioAssay (NCI).
